Assay [1] is described as follows: hit retest on RPL19A-GFP reporter strain – cell-based, S. cerevisiae, flow cytometry, cherry picks, mother/daughter gates, confirmation (AID 2270;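 active = GFP response below 50% of the DMSO control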). As to conditions: 3 h, at 10 µM, stronger effect = lower value, 100 = same GFP as DMSO wells.
Assay [2] in a line: yeast TOR pathway reporter LAP4-GFP change – cell-based, cherry picks, flow cytometry, mother/daughter gates, confirmation (AID 2271;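 active = GFP response above 150% of the DMSO control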;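 also: ratio of sample to DMSO plate mean so 100% equals DMSO level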). As to conditions: S. cerevisiae LAP4-GFP strain, 3 h, at 10 µM, stronger effect = higher value. In general terms: A flow cytometer gives signals particle by particle.
Assay [3] can be described thus: TOR pathway reporter MEP2-GFP, retest of hits – S. cerevisiae, flow cytometry GFP, cherry picks, confirmation (AID 2272;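 active = GFP response above 150% of the DMSO control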;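 also: ratio of well signal to plate DMSO mean so 100% equals DMSO level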). The note with it: S. cerevisiae MEP2-GFP strain, 3 h, at 10 µM, stronger effect = higher value.
Assay [4] can be described thus: yeast AGP1-GFP fluorescence change, single-dose – cell-based, flow cytometry, S. cerevisiae, cherry picks, confirmation (AID 2273;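 active = GFP response above 150% of the DMSO level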;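 also: median GFP channel fluorescence over the whole cell population gate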). The note with it: S. cerevisiae AGP1-GFP strain, 3 h, at 10 µM.
A short description of assay [5]: TOR pathway CIT2 reporter hit retest – S. cerevisiae, GFP fusion, cherry picks, mother/daughter gates, confirmation (AID 2274;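 active = GFP response above 150% of the DMSO level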). The note with it: S. cerevisiae CIT2-GFP strain, flow cytometry, 3 h, at 10 µM, stronger effect = higher value.
Assay [6] is described as follows: reduced mouse 2C T cell binding to pMHC/ICAM-1 vesicles – MLPCN validation set, flow cytometry, LFA-1/ICAM-1 modulator project, pilot screen (AID 2523;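 active = response below a set limit, under 55% cells CD8-positive and vesicle-bound, and CD8 cells' 90th-percentile brightness under 279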;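 as to vesicle binding response: mean PE anti-B7-1 fluorescence of CD8+ cells relative to row control; 100% = QL9-loaded vesicles with DMSO vehicle in the same plate row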). The note with it: 2C mouse CD8+ T cells, at 7 µM, stronger effect = lower value; double positive events: measured here: CD8+/vesicle+ event percentage.
Assay [7] concerns the target Integrin beta-1 (Homo sapiens) + Integrin alpha-4 (Homo sapiens) (UniProt P13612+P05556). The assay is described as follows: alpha4beta1 integrin LIBS antibody binding reduction – U937 cells, HUTS-21 mAb, flow cytometry, validation set, VLA-4 allosteric modulator project, pilot screen (AID 2674;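 active = inhibition above 50%, about 3 SD of the validation set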;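 also: antibody binding induced by the VLA-4 ligand LDV present at three times its Kd; 0% = LDV ligand with antibody and no compound and 100% = antibody without LDV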). As to conditions: HUTS-21 LIBS mAb binding, at 6.7 µM, stronger effect = higher value.

Assay [8] can be described thus: calorie-restriction mimetic ROS inhibitors, yeast – validation compound set, pilot screen (AID 2706;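 active = superoxide response below 65% of plate, a cut near 3 SD across the whole screen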;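 also: yeast exposed to compound for one week at 30 degrees C before staining; 100% = mean of all compound wells on the same plate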). The note with it: S. cerevisiae aging, superoxide DHE fluorescence; at 10 µM; stronger effect = lower value.
In assay [9] the target is Beta-adrenergic receptor kinase 1 (Homo sapiens) (UniProt P25098). The assay is described as follows: GRK2 binders displacing RNA aptamer, biochemical, validation, human GRK2, bead flow cytometry (AID 488806;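 active = aptamer binding inhibition above 30%, about 3 SD of noise from non-fluorescent compounds; inactive = inhibition at or below 30%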). The note with it: bead-bound GRK2, FAM-aptamer displacement, at 10 µM, stronger effect = higher value.
The target of assay [10] is Beta-2 adrenergic receptor (Homo sapiens) (UniProt P07550). Nature of the assay: agonist-induced loss of surface beta2AR – cell-based, FAP fluorogen, flow cytometry, validation set, pilot screen (AID 504459;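 active = percent response above 42, roughly 3 SD of non-fluorescent test compounds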;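 also: agonist-driven loss of surface beta2AR via internalization measured by FAP dye flow cytometry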). As to conditions: Am2.2-beta2AR cells, at 10 µM, stronger effect = higher value.
Assay [11] addresses AP-2 complex subunit beta (Homo sapiens) (UniProt P63010). The assay is described as follows: beta-arrestin/AP2 interaction blockers – biochemical, validation set, GST-AP2 beads, flow cytometry, pilot screen (AID 504541;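 active = inhibition above 54%, about 3 SD of non-fluorescent compounds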;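 also: AP2 carries R879A mutation and is captured from E. coli lysate; bead-bound FITC arrestin peptide fluorescence measuring arrestin peptide binding to AP2; 0% = DMSO wells and 100% = excess unlabeled arrestin peptide control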). The note with it: FITC arrestin peptide, at 10 µM, stronger effect = higher value.
Assay [12] in a line: cytosolic pH regulators acting via V-ATPase – S. cerevisiae, pHLuorin, HTS validation (AID 504600; in the data active = response above about 15%;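 also: plate controls were DMSO for no effect and reference compound for full effect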). As to conditions: V-ATPase proton transport, at 10 µM, stronger effect = higher value.
Assay [13] deals with anti-desmoglein-3 scFv antibody binding to human DSG3. Nature of the assay: blockers of pathogenic pemphigus antibody–desmoglein-3 binding – biochemical, validation compound set, bead-based, flow cytometry, pilot screen (AID 588368;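 active = binding below the plate cutoff, the plate median minus 3 SD, with a reading above zero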;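 also: signal is the median channel fluorescence of bead-bound GFP antibody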). The note with it: Protein G beads, DSG3-Fc, scFv-GFP binding, at 10 µM, stronger effect = lower value.
The test system of assay [14] is Botulinum neurotoxin type F light chain protease (Clostridium botulinum). Nature of the assay: Clostridium botulinum type F light chain protease inhibitors, microsphere substrate cleavage, validation (AID 588459). The note with it: multiplex microsphere protease substrate cleavage assay, flow cytometry; at 10 µM; stronger effect = higher value.
For assay [15], the target named is Botulinum neurotoxin type A (Clostridium botulinum) (UniProt P0DPI0). The assay is described as follows: BoNT/A light chain protease inhibitors, biochemical, multiplex microsphere flow cytometry, validation set (AID 588460). The note with it: at 10 µM, stronger effect = higher value.
Sequence of Botulinum neurotoxin type A (Clostridium botulinum) (P0DPI0 whole entry, looked up): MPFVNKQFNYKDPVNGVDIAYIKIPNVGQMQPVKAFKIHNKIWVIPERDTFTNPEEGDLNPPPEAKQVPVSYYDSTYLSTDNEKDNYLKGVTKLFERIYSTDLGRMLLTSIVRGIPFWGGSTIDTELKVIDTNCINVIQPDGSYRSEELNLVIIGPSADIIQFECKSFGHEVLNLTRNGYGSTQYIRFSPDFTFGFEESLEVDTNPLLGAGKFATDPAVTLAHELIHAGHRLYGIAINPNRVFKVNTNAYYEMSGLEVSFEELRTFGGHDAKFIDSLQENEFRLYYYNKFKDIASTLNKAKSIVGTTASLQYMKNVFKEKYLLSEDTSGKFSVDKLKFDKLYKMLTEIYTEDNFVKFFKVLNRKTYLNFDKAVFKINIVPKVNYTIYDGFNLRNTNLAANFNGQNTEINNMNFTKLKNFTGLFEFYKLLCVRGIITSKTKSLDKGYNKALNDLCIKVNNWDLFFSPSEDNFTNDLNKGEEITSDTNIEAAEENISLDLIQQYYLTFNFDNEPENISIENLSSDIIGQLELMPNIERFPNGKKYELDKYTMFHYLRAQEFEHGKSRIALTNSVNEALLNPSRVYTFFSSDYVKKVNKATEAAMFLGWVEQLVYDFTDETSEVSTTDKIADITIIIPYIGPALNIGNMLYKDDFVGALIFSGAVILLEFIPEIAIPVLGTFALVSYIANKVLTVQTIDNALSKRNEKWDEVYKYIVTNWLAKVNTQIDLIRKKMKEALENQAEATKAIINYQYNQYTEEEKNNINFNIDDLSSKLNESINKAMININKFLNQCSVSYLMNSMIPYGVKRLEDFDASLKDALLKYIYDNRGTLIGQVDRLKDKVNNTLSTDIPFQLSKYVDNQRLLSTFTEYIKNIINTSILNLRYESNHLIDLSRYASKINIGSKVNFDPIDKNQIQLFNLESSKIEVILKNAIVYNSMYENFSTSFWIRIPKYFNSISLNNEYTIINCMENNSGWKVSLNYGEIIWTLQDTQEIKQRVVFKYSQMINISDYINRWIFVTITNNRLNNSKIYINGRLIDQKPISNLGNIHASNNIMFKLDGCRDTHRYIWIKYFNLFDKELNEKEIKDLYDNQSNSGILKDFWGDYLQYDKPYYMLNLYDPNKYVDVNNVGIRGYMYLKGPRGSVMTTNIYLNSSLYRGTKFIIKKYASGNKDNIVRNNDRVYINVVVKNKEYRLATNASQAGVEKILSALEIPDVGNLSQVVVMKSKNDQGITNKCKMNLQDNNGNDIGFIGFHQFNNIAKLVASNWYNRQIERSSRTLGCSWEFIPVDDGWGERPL
The target of assay [16] is Lethal factor (Bacillus anthracis) (UniProt P15917). The assay is described as follows: Bacillus anthracis lethal factor inhibition, microsphere flow cytometry protease assay, validation at 10 µM (AID 588461). The note with it: multiplex microsphere protease cleavage assay, stronger effect = higher value.
A short description of assay [17]: Nile Red efflux blockade in pump-expressing yeast – validation compound set, multiplex, phenotypic, pilot screen (AID 588506;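 active = efflux inhibition above 0.42, the validation set average plus 4 SD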;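 also: Nile Red retained in cells so higher fluorescence means more efflux inhibition; 0 = negative control wells and 1 = enniatin B 25 µM full block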). The note with it: S. cerevisiae pump-expressing triplex, Nile Red efflux flow cytometry; at 10 µM; stronger effect = higher value.
In assay [18] the target is ATP-binding cassette sub-family B member 6 (Homo sapiens) (UniProt Q9NP58). Nature of the assay: blockers of ABCB6-driven porphyrin uptake – K562-ABCB6 cells, flow cytometry, validation set, pilot screen (AID 588550;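 active = inhibition above the screen-wide mean plus 3 SD, about 51%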;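 also: 0% = DMSO wells and 100% = benzethonium chloride 70 µM positive control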). The note with it: K562-ABCB6 porphyrin accumulation, 1 h, at 10 µM, stronger effect = higher value.
Sequence of ATP-binding cassette sub-family B member 6 (Homo sapiens) (Q9NP58 whole entry, looked up): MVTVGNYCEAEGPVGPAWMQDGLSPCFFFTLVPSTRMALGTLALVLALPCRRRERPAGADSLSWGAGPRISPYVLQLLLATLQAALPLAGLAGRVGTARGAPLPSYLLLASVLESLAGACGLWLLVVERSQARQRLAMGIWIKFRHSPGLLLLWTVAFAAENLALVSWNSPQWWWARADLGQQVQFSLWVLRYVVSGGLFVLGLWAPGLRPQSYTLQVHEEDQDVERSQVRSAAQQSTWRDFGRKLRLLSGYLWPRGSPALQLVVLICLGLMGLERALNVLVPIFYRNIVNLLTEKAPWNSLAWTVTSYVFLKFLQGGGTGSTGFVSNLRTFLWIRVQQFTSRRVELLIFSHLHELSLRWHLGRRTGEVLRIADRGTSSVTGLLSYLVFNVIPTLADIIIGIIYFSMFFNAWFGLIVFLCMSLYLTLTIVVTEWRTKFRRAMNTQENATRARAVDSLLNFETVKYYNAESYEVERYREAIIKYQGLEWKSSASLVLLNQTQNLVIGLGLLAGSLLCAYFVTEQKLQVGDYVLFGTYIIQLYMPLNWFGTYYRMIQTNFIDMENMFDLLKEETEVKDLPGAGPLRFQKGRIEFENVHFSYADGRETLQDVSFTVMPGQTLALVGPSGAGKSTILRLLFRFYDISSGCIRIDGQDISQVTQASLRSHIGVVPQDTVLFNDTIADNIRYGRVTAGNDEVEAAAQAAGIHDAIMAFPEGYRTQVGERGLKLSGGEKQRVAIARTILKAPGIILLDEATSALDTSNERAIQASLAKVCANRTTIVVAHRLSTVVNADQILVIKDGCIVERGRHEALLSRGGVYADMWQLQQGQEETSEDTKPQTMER
Assay [19] in a line: AML differentiation inducers, ER-HoxA9 marrow cells – cell-based, GFP/MAC1 double positive, flow cytometry, validation set, primary screen (AID 588685;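 active = differentiation response of at least 50%, scaled between solvent and reference control, from cells with both markers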;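 also: compound exposure lasts four days before antibody staining and flow analysis; 0% = DMSO wells and 100% = 5 µM fulvestrant positive control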). The note with it: stronger effect = higher value.
Setting [20] is: measured here: daughter cell gate.
[21] abbreviates: measured here: mother cell gate.
[22] abbreviates: measured here: daughter cell gate response.
Where [23] appears, read: measured here: mother cell gate response.

The record followed here is PubChem BioAssay.

Active and inactive are the calls of the source. Unless noted, no rule for the calls is given here.

Sequence of AP-2 complex subunit beta (Homo sapiens) (P63010 whole entry, looked up, one chain of several): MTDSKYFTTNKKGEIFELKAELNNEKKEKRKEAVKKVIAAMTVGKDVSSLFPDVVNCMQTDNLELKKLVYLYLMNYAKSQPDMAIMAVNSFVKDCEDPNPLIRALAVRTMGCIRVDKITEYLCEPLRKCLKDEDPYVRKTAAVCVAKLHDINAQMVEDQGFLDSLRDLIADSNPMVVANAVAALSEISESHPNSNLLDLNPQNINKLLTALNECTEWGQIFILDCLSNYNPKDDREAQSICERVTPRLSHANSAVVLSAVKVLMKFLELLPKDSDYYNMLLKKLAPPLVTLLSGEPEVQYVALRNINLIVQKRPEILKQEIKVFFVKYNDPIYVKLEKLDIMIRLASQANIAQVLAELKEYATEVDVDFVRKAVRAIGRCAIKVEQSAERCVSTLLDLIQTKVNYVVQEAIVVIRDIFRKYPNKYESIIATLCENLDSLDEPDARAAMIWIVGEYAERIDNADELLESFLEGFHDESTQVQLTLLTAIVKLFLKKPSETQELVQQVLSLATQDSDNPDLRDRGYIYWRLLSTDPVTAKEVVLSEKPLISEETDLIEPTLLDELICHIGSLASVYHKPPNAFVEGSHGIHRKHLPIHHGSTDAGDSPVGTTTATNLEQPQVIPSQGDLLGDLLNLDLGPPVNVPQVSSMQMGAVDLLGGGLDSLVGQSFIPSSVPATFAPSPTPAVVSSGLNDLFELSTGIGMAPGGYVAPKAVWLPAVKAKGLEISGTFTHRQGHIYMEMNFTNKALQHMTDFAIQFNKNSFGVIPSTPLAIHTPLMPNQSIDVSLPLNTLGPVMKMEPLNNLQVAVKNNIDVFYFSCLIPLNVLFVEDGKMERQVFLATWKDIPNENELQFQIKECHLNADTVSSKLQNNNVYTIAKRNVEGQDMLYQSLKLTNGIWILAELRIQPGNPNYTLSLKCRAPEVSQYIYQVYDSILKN
Sequence of Integrin beta-1 (Homo sapiens) + Integrin alpha-4 (Homo sapiens) (P05556 whole entry, looked up): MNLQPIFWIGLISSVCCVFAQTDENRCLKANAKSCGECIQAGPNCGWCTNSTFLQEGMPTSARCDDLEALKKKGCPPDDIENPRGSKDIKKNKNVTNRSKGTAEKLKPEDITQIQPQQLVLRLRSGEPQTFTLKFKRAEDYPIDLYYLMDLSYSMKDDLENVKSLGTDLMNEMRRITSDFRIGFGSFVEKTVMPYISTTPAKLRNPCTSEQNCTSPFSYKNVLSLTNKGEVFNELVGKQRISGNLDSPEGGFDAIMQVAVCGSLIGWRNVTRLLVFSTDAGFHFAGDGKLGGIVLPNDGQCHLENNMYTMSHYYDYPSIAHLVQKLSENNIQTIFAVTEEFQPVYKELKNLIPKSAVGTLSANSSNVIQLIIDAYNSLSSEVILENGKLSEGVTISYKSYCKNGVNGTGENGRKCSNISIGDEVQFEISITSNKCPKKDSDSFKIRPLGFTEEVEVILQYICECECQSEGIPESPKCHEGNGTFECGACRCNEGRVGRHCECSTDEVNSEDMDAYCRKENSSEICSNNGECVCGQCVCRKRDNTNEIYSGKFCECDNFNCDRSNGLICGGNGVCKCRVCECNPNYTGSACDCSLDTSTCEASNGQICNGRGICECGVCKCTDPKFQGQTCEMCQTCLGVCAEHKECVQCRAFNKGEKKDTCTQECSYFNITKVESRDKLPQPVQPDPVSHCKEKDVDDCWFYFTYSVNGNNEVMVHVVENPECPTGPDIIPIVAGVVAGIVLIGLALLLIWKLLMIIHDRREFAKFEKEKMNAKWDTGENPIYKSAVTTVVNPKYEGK
Sequence of Integrin beta-1 (Homo sapiens) + Integrin alpha-4 (Homo sapiens) (P13612 whole entry, looked up): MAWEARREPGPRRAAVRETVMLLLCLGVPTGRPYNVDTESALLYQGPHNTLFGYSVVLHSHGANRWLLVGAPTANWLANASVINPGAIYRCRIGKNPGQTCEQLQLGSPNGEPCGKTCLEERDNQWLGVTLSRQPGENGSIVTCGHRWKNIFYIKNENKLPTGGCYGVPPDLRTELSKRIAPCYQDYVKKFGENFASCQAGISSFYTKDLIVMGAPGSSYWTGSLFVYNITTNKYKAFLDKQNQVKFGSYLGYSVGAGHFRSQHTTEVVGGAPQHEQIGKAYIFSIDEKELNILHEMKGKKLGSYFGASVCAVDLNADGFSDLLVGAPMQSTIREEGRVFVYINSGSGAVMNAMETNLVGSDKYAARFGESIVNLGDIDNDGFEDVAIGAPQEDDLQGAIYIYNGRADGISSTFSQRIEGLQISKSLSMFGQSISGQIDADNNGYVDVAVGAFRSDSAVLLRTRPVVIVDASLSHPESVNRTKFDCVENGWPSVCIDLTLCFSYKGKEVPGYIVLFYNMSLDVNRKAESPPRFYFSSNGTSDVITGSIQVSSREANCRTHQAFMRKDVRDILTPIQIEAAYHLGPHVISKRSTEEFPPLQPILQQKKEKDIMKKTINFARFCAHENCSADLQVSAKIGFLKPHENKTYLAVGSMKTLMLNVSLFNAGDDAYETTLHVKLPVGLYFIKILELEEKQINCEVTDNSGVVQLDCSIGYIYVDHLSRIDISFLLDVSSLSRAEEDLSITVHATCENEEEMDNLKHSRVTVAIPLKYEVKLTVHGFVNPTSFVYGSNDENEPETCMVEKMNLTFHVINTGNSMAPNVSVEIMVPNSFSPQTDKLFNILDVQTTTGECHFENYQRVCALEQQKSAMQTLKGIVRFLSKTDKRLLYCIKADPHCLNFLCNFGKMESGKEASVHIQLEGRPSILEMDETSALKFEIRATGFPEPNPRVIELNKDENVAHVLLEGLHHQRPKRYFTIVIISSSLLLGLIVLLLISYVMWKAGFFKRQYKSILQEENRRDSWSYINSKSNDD

In the case of `O=C1NC(=O)N(CCC2=CCCCC2)C(=O)/C1=C/c1cccs1`, the GFP response vs DMSO in [1] was 98.4% (inactive); in assay [1] (setting [20]), 97.9%; in assay [1] (setting [21]) it was 97.6%; in [3], 96.2% (inactive). The figures for the GFP response relative to DMSO in assay [2], in assay [2] (setting [22]) and in assay [2] (setting [23]) were 134% (inactive), 128% and 138%, respectively. The GFP response, % of DMSO in [4] was 84% (inactive); in assay [5], 91.2% (inactive); in assay [5] (setting [20]), 93.6%; in assay [5] (setting [21]), 86.7%.
A word on the inhibition: it is the change of the read-out against control, counted positive when it falls. For the compound `NCCc1ccc(O)cc1`, the double positive events in [6] was determined as 60%. The vesicle binding response in assay [6] was 185% (inactive). The inhibition in assay [7] was -2.82% (inactive); in [11], 5.64% (inactive); in assay [14], 5.4% (inactive); in assay [15], 0.3% (inactive); in assay [16], -8.1% (inactive); in assay [18] it was -2% (inactive). Further, the superoxide response (% of plate) in [8] was 94.8% (inactive). Also, the aptamer binding inhibition in assay [9] is 2% (inactive). In addition, the response in [10] is -14.8% (inactive); in [12], 5.09% (inactive). For the same compound, in [13], the binding (% of control) was 107% (inactive). The efflux inhibition (fraction of control) in assay [17] was -0.09 (inactive). Besides, in [19], the differentiation response is -11.9% (inactive).
For the compound `c1cnc2c(c1)ccc1ncccc12`, in assay [6], the double positive events worked out at 64.8%. Moreover, in assay [6], the vesicle binding response was 165% (inactive). Also, the inhibition in assay [7] was 0.59% (inactive); in assay [11], -6.24% (inactive); in assay [14], -4.1% (inactive); in assay [15], -0.7% (inactive); in [16] it was -2.4% (inactive); in assay [18], 4% (inactive). The superoxide response (% of plate) in assay [8] is 83.3% (inactive). Also, in [9], the aptamer binding inhibition is 8% (inactive). In addition, the response in assay [10] is -15% (inactive); in [12] it was 21.4% (active). For the same compound, the binding (% of control) in assay [13] was 102% (inactive). In addition, the efflux inhibition (fraction of control) in assay [17] is 0.08 (inactive). In assay [19], the differentiation response was -17.8% (inactive).
Regarding `Cc1nc2ccccc2c(=O)n1-c1ccc(C(=O)O)cc1`, the double positive events in assay [6] was 63.4%. Moreover, the vesicle binding response in [6] was 165% (inactive). Moreover, the inhibition in [7] was 2.93% (inactive); in assay [11] it was 34.5% (inactive); in assay [14] it was 0.9% (inactive); in assay [15] it was -0.2% (inactive); in assay [16] it was -5.6% (inactive); in assay [18], -3% (inactive). Also, the superoxide response (% of plate) in [8] was 96.8% (inactive). Further, the aptamer binding inhibition in assay [9] was 3% (inactive). The response is 0.79% (inactive) in [10] and -10.1% (inactive) in [12]. Also, the binding (% of control) in [13] is 101% (inactive). Also, the efflux inhibition (fraction of control) in assay [17] is -0.43 (inactive). Also, in assay [19], the differentiation response was -8.96% (inactive).
Consider `NC(N)=NC(=O)c1nc(Cl)c(N)nc1N`, for which the inhibition is -3.3% (inactive) in [14] and -0.3% (inactive) in assay [15].
On to `CC(N=C(NC#N)Nc1ccncc1)C(C)(C)C` (stereo unspecified), for which the values for the inhibition in [14] and in [15] were 0.4% (inactive) and 2.3% (inactive), respectively.
On to `Cc1cccn2c(NCC3CCCO3)c(C(C)C)nc12` (stereo unspecified), for which the GFP response vs DMSO in assay [1] is 99.1% (inactive); in assay [1] (setting [20]), 100%; in assay [1] (setting [21]) it was 100%; in assay [3], 104% (inactive). In addition, the GFP response relative to DMSO in assay [2] is 97.7% (inactive); in [2] (setting [22]), 96.5%; in assay [2] (setting [23]), 96.5%. The GFP response, % of DMSO was 105% (inactive) in assay [4], 106% (inactive) in assay [5], 106% in assay [5] (setting [20]) and 105% in assay [5] (setting [21]).
In assay [6], `CC12CN3CC(c4ccccc4)(CN(C1)C31CCCCC1)C2=O` displayed a double positive events of 60.1%. Besides, in [6], the vesicle binding response was 232% (inactive). Moreover, the inhibition in assay [7] was 9.13% (inactive); in assay [11], -0.95% (inactive); in assay [14], 2.1% (inactive); in [15], -0.1% (inactive); in assay [16] it was -2.8% (inactive); in assay [18], -51% (inactive). The superoxide response (% of plate) in assay [8] was 90.5% (inactive). For the same compound, the aptamer binding inhibition in assay [9] was 4% (inactive). In addition, the response in [10] is 15.3% (inactive); in [12], 0.31% (inactive). The binding (% of control) in assay [13] was 99.5% (inactive). The efflux inhibition (fraction of control) in assay [17] was -0.03 (inactive). The differentiation response in [19] is 13.6% (inactive).
